A selection: hits, their analogues and other compounds. The true share with any hit is near 1.7%.
TRPML1 agonist: agonists of human TRPML1 channel | Q9GZU1 | TRPML1-expressing cells, Ca2+ dye fluorescence, FDSS | activation, % (no concentration beside the values) | 410,000 tested, 0.12% active | AID 624414; in the data active means activation above about 50%; inconclusive means mostly about 30% to 49%; further: 0% is about no effect
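Calcium fluorescence on an FDSS kinetic reader gave the read-out. Tet-induced TRPML1-DL cells were plated overnight, dye-loaded (Ca8 with quencher, 45-90 min, room temperature, dark), then read 110 s after compound addition, and again 110 s after 4uM final 54-4 (EC80).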
TRHR enhancer: allosteric enhancers of human TRH receptor; 360,000 tested, 0.66% active; P34981; enhancement, % at 2 µM; TRHR cells, fluo-8 calcium fluorescence, EC20 TRH enhancement; in the data active means enhancement above about 30%; further: 0% is about no effect
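TRHR-expressing cells loaded with fluo-8 calcium dye were read kinetically (ex 480/em 530) during compound addition, then stimulated with an EC20 of TRH (10 nM final). Enhancement of the Gq-mediated intracellular calcium response was scored.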
TRPML1 inh: blocks the human TRPML1 channel. 390,000 tested, 0.02% active. AID 624415. TRPML1-inducible cells, Ca2+ dye fluorescence, FDSS; hits give low values; inhibition of EC80 agonist-evoked calcium signal. Q9GZU1. activity change, negative = inhibition, % (test concentration not listed); in the data active means activity change below about -50%; inconclusive means between about -30% and that limit;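 further: stimulus is agonist 54-4 at its EC80 concentration; on the % scale 0 is the no-effect control and ±100 the full control effect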
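Calcium fluorescence in TRPML1-DL cells induced overnight with Tet: a 110 s read after compound pin addition, then a 110 s antagonist read after challenge with 54-4 at 4 uM final (EC80).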
KCNH2 3.1 block: inhibitors of human KCNH2 3.1 potassium channel isoform; activity change, % (tested at about 1.8 µM); U2OS KCNH2 3.1, thallium flux FluxOr; hits give low values; 340,000 tested, 0.95% active; AID 720553;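 active means maximum activity change below -70%; inconclusive means maximum activity change from -70% to -50%; inactive means maximum activity change above -50%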;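 further: thallium influx rate constant from kinetic fluorescence after stimulation buffer; on the % scale 0 is the no-effect control and ±100 the full control effect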
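Normalized rate constant (relative to positive and negative DMSO controls) derived from a 2 min kinetic fluorescence read after stimulation; U2OS cells expressing the 3.1 isoform via virus at 1.77 x 10^8 /mL.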
TRHR agonist: TRH receptor (human) agonism; TRHR cells, calcium flux fluo-8, FDSS agonist mode; AID 493084; 360,000 tested, 0.18% active; activation, % at 2 µM; P34981; in the data active means activation above about 30%; further: 0% is about no effect
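TRHR-expressing cells, plated overnight in medium with 10% serum, were loaded with fluo-8 calcium dye at room temperature. After a 10 s baseline, library compound was pin-added and calcium release was recorded kinetically (ex 480/em 530) as agonist response.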
hERG WT inh: inhibitors of human wildtype KCNH2 potassium channel | Q12809 | U2OS, BacMam KCNH2, thallium flux FluxOr; hits give low values | activity change, % at 1.84 µM | 340,000 tested, 0.37% active;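 active means maximum activity change below -70%; inconclusive means maximum activity change between -70% and -50%; inactive means maximum activity change above -50%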; further: on the % scale 0 is the no-effect control and ±100 the full control effect
Target sequence (Q12809 whole entry, looked up): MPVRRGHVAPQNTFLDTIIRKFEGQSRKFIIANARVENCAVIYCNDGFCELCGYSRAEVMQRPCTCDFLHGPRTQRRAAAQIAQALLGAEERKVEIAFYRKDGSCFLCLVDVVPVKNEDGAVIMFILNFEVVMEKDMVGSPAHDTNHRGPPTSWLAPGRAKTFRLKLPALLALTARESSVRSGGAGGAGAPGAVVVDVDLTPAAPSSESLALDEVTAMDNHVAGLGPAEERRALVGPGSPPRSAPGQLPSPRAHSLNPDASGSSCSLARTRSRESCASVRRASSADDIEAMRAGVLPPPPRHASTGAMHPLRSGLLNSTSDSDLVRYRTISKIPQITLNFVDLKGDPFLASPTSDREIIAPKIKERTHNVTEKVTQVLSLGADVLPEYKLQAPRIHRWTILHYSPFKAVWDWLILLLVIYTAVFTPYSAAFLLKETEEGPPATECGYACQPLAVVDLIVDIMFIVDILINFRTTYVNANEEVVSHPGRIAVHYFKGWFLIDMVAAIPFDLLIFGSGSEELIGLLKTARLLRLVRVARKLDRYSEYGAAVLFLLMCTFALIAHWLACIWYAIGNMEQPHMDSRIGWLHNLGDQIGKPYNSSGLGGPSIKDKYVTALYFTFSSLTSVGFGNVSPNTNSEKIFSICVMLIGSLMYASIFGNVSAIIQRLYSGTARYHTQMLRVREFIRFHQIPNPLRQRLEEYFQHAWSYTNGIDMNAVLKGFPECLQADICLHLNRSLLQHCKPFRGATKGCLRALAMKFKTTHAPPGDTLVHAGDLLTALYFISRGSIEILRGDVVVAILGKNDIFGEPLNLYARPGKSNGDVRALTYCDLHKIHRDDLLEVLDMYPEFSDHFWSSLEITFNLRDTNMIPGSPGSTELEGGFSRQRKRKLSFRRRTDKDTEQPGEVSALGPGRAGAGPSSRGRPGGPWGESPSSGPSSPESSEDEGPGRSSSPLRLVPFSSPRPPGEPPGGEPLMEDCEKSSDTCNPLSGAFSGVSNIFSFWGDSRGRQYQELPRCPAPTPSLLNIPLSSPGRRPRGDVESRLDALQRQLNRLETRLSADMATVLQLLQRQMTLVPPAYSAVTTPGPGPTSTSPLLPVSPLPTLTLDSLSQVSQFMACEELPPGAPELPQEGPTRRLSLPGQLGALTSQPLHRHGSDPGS
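U2OS cells were transduced with wild-type KCNH2 virus (2.03 x 10^8 / mL) for 4 h at room temperature, then cultured overnight at 37 C. Thallium flux was read with FluxOr dye. Rate constants were normalized to DMSO controls.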
Active calls of the source: *.

c1ccc(-c2nc(NCC3CCCO3)c3oc4ccccc4c3n2)cc1 (centres undefined) was read as TRPML1 agonist 1.8, TRHR enhancer -13.8, TRPML1 inh 32.9, KCNH2 3.1 block -4.2, TRHR agonist 0.0 and hERG WT inh -11.9.
Screening CN1CCC(=C(c2ccccc2)c2ccc(Br)cc2)CC1 returned TRPML1 agonist 0.4, TRPML1 inh -7.3, KCNH2 3.1 block -96.8* and hERG WT inh -37.1.
Screening O=C(Nc1ccccc1N1CCOCC1)c1ccc2ccccc2c1 returned TRPML1 agonist -0.6, TRHR enhancer 0.6, TRPML1 inh 5.5, KCNH2 3.1 block -4.6, TRHR agonist -0.1 and hERG WT inh -7.1.
For COc1ccc(CN2CCN(CCCc3ccccc3)CC2)c(OC)c1 the results were TRHR enhancer 55.4* and TRHR agonist -0.1.
COc1ccc(NC(=O)c2ccc(CN3CCN(c4ccccc4)CC3)cc2)cc1OC was read as TRPML1 agonist -0.5, TRHR enhancer -0.2, TRPML1 inh -6.1, KCNH2 3.1 block -2.7, TRHR agonist 0.5 and hERG WT inh -6.3.
COc1ccc(NCc2cc3cc4c(cc3n(CC(=O)Nc3ccc(C)cc3)c2=O)OCO4)cc1 was read as TRPML1 agonist 3.7, TRHR enhancer -1.5, TRPML1 inh 1.7 and TRHR agonist 22.0.
`O=C1C=C(NCC2CCCO2)C2(CCCCC2)O1` (centres undefined) gave TRPML1 agonist 0.8, TRHR enhancer 9.9, TRPML1 inh 6.6, KCNH2 3.1 block -78.7*, TRHR agonist 1.2 and hERG WT inh -12.7.
CCn1c(SCC(N)=O)nc2c1c(=O)n(C)c(=O)n2C was read as TRPML1 agonist -0.2, TRHR enhancer 1.9, TRPML1 inh -3.0, KCNH2 3.1 block 8.3, TRHR agonist 1.3 and hERG WT inh 0.9.
For CSc1nc(-c2cccs2)c(C#N)c(=O)[nH]1 the results were TRPML1 agonist 2.2, TRHR enhancer -1.5, TRPML1 inh 10.4, KCNH2 3.1 block -3.8, TRHR agonist 0.0 and hERG WT inh -133.5*.
For Cc1ccc(CNC(=O)C2(C)CCN2C(=O)Cc2ccc(C(C)(C)C)cc2)cc1 (centres undefined) the results were TRPML1 agonist -0.7.
`N#CC1(NC(=O)COC(=O)c2ccc(Cl)nc2)CCCCC1` gave TRPML1 agonist 0.0, TRHR enhancer -6.9, TRPML1 inh -9.7, KCNH2 3.1 block -1.2, TRHR agonist -0.8 and hERG WT inh 1.7.
`CCC(=O)c1c[nH]c(C(=O)NCc2cccs2)c1` gave TRPML1 agonist -0.1, TRHR enhancer 1.0, TRPML1 inh -7.7, KCNH2 3.1 block -4.0, TRHR agonist 0.4 and hERG WT inh -5.2.
Screening O=C(NCCCNC(=O)c1cnccn1)c1cccc(F)c1 returned TRPML1 agonist 0.0, TRHR enhancer -6.9, TRPML1 inh -2.1, KCNH2 3.1 block 4.3, TRHR agonist 0.3 and hERG WT inh -0.2.
`CCc1ccc2oc(-c3cc(NC(=O)COc4ccc(C)cc4)ccc3O)nc2c1` gave TRPML1 agonist -0.4.
`CC(=O)c1ccc(N2CCN(c3ncc(C(F)(F)F)cc3Cl)CC2)cc1` gave TRPML1 agonist -0.6, TRHR enhancer -1.2, TRPML1 inh 1.3, KCNH2 3.1 block 6.5, TRHR agonist 0.0 and hERG WT inh 17.9.
`Cc1ccccc1NC(=O)COC(=O)C1C2CC3OC(=O)C1C3C2` (centres undefined) gave TRPML1 agonist 0.6, TRHR enhancer 7.5, TRPML1 inh 8.9, KCNH2 3.1 block -0.5, TRHR agonist 0.2 and hERG WT inh -254.1*.
For CC1CC(C)CN(CCOc2ccc(Br)cc2)C1 (centres undefined) the results were TRPML1 agonist -0.9, TRHR enhancer -9.7, TRPML1 inh inconclusive, KCNH2 3.1 block -96.4*, TRHR agonist 2.2 and hERG WT inh 3.2.
O=C(NCc1ccc(OC(F)(F)F)cc1)C1CC2Cn3c(nc4ccccc43)C2N1Cc1ccccc1 (centres undefined) was read as TRPML1 agonist 1.6, TRHR enhancer -1.2, TRPML1 inh -12.0, KCNH2 3.1 block -97.8*, TRHR agonist 0.3 and hERG WT inh -75.8*.
For CCc1nc(=O)c(-c2ccccc2)c(C)n1-c1ccccc1 the results were TRPML1 agonist 1.6, TRHR enhancer 37.0*, TRPML1 inh -53.3*, KCNH2 3.1 block 7.0, TRHR agonist 0.1 and hERG WT inh -5.7.
Cc1ccc(C)c(-n2cc(CNCCCn3cccn3)c(-c3ccccc3)n2)c1 was read as TRPML1 agonist 0.4, TRHR enhancer -2.3, TRPML1 inh -9.3, KCNH2 3.1 block 7.2, TRHR agonist 2.0 and hERG WT inh 10.3.
`COc1cccc(C(=O)NCCc2csc3nc(-c4ccccc4F)nn23)c1OC` gave TRPML1 agonist 1.3, TRHR enhancer 35.1*, TRPML1 inh -0.3 and TRHR agonist -0.1.
`Cc1cccc(C)c1Nc1nnc(SCc2cn3cccc(C)c3n2)s1` gave TRPML1 agonist 0.1, TRHR enhancer 5.1, TRPML1 inh 0.5, KCNH2 3.1 block -178.9* and TRHR agonist -0.9.
CC(C)NS(=O)(=O)c1ccc(NC(=O)C(C)OC(=O)CCCOc2ccccc2)cc1 (centres undefined) was read as TRPML1 agonist 0.1, TRHR enhancer 30.2*, TRPML1 inh 8.7, KCNH2 3.1 block 13.1, TRHR agonist 0.4 and hERG WT inh -13.0.
`OC(CN1C2=NCCN2c2ccccc21)c1ccc(Br)cc1` (centres undefined) gave TRPML1 agonist 1.8, TRHR enhancer 2.9, TRPML1 inh -7.8, KCNH2 3.1 block -72.9*, TRHR agonist 2.0 and hERG WT inh 21.1.
Cc1ccc(NC(=O)CS(=O)CC(=O)N2CCN(c3ccccc3)CC2)cc1 (centres undefined) was read as TRPML1 agonist -1.4, TRHR enhancer 31.2*, TRPML1 inh 1.8, KCNH2 3.1 block -2.1, TRHR agonist -0.2 and hERG WT inh -0.7.
For Cc1ccc(C)c(CN2CCC(CNC(=O)Nc3ccc(Cl)cc3)CC2)c1 the results were TRPML1 agonist -0.1, TRHR enhancer 6.6, TRPML1 inh 9.2, KCNH2 3.1 block -88.0*, TRHR agonist 2.2 and hERG WT inh -9.4.
COc1ccc(OC)c(NC(=O)c2cccc(NC(=O)c3ccccc3)c2)c1 was read as TRPML1 agonist -0.6, TRHR enhancer -6.9, TRPML1 inh 20.3, KCNH2 3.1 block -6.8, TRHR agonist -1.0 and hERG WT inh 12.7.
C/C(=N\Nc1ncnc2sc(C)c(C)c12)c1ccccn1 was read as TRPML1 agonist 58.2*, TRHR enhancer 14.8, TRPML1 inh -24.4, KCNH2 3.1 block -7.7, TRHR agonist 55.0* and hERG WT inh -73.0*.

Screening results: PubChem, National Center for Advancing Translational Sciences (NCATS)
